This note sets out measurements from PubChem BioAssay.

Values joined by “and” are separate entries in the source; they are usually repeats but may differ in a detail not shown here. Equal entries are not always repeated. Inconclusive results are not listed. Active and inactive are the calls of the source. Unless noted, no rule for the calls is given here.

Assay [1] is described as follows: reducers of polyQ inclusions in PC12 cells, cell-based, NGF-treated PC12, GFPQ80 (AID 1614).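 Also: lower means fewer inclusions and 0 means no inclusions at all.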 As to conditions: PC12 NGF-treated GFP-polyQ80 inclusion reduction.
For assay [2], the system named is Aerobactin synthetase IucA (Klebsiella pneumoniae). The experiment in a line: IucA aerobactin synthetase inhibitors, biochemical, Tocris library, absorbance (AID 1345561).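 Also: 100% = enzyme without compound and 0% = no enzyme.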 Particulars: purified IucA enzyme assay, absorbance (OD) read-out; stronger effect = lower value;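 tested at 8 µM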.
Assay [3] concerns Neuropilin-2 / VEGF-C interaction (human). Put plainly: inhibitors of NRP2–VEGF-C binding, biochemical, microplate binding format, z-score (AID 743281). As to conditions: microplate NRP2/VEGF-C binding assay; stronger effect = lower value.
Assay [4] in a line: growth inhibition of DIPG glioma cells, dose response, cell-based, SU-DIPG-XVII, MIPE5.0, CellTiter-Glo, qHTS (AID 1347060; cut-off not given, nearly all actives have AC50 up to about 26 µM;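 as to AC50: cells exposed to compound for 48 hours before viability readout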). Particulars: SU-DIPG-XVII viability, CellTiter-Glo ATP luminescence. In general terms: In ATP-based viability assays light output follows the ATP content of the culture.
The nature of assay [5]: growth inhibition of DIPG glioma cells, dose response, cell-based, SU-DIPG-XIII, MIPE5.0, CellTiter-Glo, qHTS (AID 1347064; cut-off not given, nearly all actives have AC50 up to about 23 µM). As to conditions: SU-DIPG-XIII viability, CellTiter-Glo ATP luminescence.
Assay [6] in a line: viability loss in pontine glioma line – cell-based, SU-DIPG-XXV, MIPE5.0, CellTiter-Glo, qHTS, dose response (AID 1347065; cut-off not given, nearly all actives have AC50 up to about 26 µM;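 also: cells exposed to compound for 48 hours before ATP readout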). Particulars: CellTiter-Glo ATP luminescence.
Assay [7] can be described thus: JHH-DIPG-1 glioma cell viability, MIPE5.0 library, CellTiter-Glo luminescence, qHTS (AID 1347067; cut-off not given, nearly all actives have AC50 up to about 26 µM;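 also: cells exposed to compound for 48 hours before readout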). Particulars: JHH-DIPG-1 glioma viability, CellTiter-Glo ATP luminescence.
Assay [8] can be described thus: SU-DIPG-XXV glioma cell viability, MIPE5.0 library, qHTS (AID 1347068; cut-off not given, nearly all actives have IC50 up to about 30 µM). For orientation: qHTS replaces the single test concentration by a dilution series.
Assay [9] concerns the target ATP-dependent translocase ABCB1 (Homo sapiens) (UniProt P08183). Put plainly: MDR1 (ABCB1) efflux transporter inhibition, cell-based (AID 377; in the data active = fluorescence slope change above about 50%). Particulars: MDR1-expressing cells, fluorescent substrate accumulation slope; stronger effect = higher value; concentration not given here.
Assay [10] is described as follows: modifiers of HSF1 nuclear foci, imaging, Selleck Cancer Library (AID 1347162; in the data active = plate-normalised HSF1 focus index below about 0.46). Particulars: human cells, at 10 µM; SSMD: measured here: HSF1 foci SSMD mean; cell count: measured here: cell number; plate-normalised HSF1 focus index: stronger effect = lower value.
The nature of assay [11]: inhibitors of Cryptococcus chitosan production, flow cytometry, Cibacron Brilliant Red staining (AID 1347148).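 Also: compound exposure lasted three days at 37 degrees C.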 As to conditions: Cryptococcus neoformans chitosan, stronger effect = lower value; at 10 µM unless noted. A general note: Flow cytometry measures light scatter and fluorescence of single cells or particles in a stream.

ATP-dependent translocase ABCB1 (Homo sapiens), sequence (P08183 whole entry, looked up): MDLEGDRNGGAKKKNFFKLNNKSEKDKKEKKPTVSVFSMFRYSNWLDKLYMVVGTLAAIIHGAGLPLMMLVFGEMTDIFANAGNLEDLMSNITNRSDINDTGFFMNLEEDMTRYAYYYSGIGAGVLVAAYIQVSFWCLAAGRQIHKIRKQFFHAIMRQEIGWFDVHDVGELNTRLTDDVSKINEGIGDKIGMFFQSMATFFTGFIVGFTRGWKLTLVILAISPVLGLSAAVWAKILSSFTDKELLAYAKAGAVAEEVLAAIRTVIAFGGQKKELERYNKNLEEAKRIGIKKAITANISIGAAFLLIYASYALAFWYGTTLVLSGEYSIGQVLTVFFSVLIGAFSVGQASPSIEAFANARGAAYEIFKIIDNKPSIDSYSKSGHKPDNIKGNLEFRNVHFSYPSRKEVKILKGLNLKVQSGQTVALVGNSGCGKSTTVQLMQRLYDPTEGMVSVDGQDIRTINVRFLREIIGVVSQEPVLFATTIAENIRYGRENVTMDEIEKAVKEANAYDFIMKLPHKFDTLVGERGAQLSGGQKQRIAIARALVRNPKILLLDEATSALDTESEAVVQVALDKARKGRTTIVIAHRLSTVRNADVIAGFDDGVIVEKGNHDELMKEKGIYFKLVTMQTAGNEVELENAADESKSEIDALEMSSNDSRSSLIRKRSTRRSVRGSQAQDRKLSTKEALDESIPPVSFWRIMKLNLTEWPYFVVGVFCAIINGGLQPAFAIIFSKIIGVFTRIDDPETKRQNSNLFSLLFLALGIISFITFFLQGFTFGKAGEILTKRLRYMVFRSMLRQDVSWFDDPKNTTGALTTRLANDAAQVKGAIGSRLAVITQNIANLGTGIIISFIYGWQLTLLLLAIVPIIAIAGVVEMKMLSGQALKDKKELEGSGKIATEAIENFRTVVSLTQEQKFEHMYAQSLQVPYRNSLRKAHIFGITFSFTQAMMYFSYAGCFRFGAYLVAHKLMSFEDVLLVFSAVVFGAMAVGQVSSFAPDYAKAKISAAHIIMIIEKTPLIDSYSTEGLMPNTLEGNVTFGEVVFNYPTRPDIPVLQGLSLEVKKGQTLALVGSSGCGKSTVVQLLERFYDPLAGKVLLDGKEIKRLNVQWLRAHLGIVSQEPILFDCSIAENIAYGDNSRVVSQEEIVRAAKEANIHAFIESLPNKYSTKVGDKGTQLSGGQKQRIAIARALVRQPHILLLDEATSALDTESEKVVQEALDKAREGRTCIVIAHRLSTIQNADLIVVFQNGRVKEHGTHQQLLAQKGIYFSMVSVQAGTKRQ

The remaining activity is the signal under treatment as a percentage of the control signal. In assay [1], `CC(C)NCC(O)COc1cccc2ccccc12` (centres undefined) showed an inclusion score of 2. Besides, the remaining activity in assay [2] is 97.5% (inactive).

With `CS(=O)(=O)c1ccc(C2=C(c3ccccc3)C(=O)OC2)cc1`, the z-score in assay [3] is -0.0129 (inactive). Moreover, the compound was classed as inactive in assay [4], in assay [5], in [6], in assay [7] and in assay [8].

Turning to `C[N+]1(C)CCCC(OC(=O)C(O)(c2ccccc2)c2ccccc2)C1` (centres undefined), in assay [9], the fluorescence slope change was 13% (inactive). The inclusion score in [1] worked out at 2.

`CC(=O)O[C@]1(C(C)=O)CC[C@H]2[C@@H]3C[C@H](C)C4=CC(=O)CC[C@]4(C)[C@H]3CC[C@@]21C`: the compound was classed as inactive in assay [7] and in assay [8].

Consider `CN(C)CCC(c1ccc(Cl)cc1)c1ccccn1` (centres undefined), for which the fluorescence slope change in assay [9] is 220% (active). This compound had an inclusion score in assay [1] of 2. Moreover, the z-score in [3] is 0.208 (inactive).

For the compound `O=C(O[C@@H]1Cc2c(O)cc(O)cc2O[C@@H]1c1cc(O)c(O)c(O)c1)c1cc(O)c(O)c(O)c1`, the z-score in assay [3] is 2.31 (inactive). In [10], the SSMD stood at 0.931, the cell count stood at 6910 and the plate-normalised HSF1 focus index is 1.03 (inactive).

`C=CC1=C(C(=O)O)N2C(=O)[C@@H](NC(=O)/C(=N\O)c3csc(N)n3)[C@H]2SC1` (stereo in doubt): the compound was classed as inactive in assay [3].

For `COc1ccc2c3c1O[C@H]1C[C@@H](O)C=C[C@@]31CCN(C)C2`, in [9], the fluorescence slope change is 9.8% (inactive). This compound came in with an inclusion score in assay [1] of 2. Moreover, in assay [3], the z-score is 0.00606 (inactive). In addition, in assay [2], the remaining activity was 110% (inactive).

On to `CC(CCc1ccccc1)NCC(O)c1ccc(O)c(C(N)=O)c1` (centres undefined), for which the inclusion score in assay [1] stood at 2.

Regarding `Cn1cc[nH]c1=S`, in assay [9], the fluorescence slope change is 21.6% (inactive). In assay [1], this compound gave an inclusion score of 2.

On to `Cc1ccc(N(CC2=NCCN2)c2cccc(O)c2)cc1`, for which the fluorescence slope change in assay [9] is 72.4% (active). The compound also showed an inclusion score in [1] of 2. The result in [4], in [5] and in [6] was inactive. The fold fluorescence in [11] was 4.52 [at 177.7 µM] (inactive).

Consider `CCCc1nc(C(C)(C)O)c(C(=O)OCc2oc(=O)oc2C)n1Cc1ccc(-c2ccccc2-c2nn[nH]n2)cc1`, for which, in assay [3], the result was inactive.

With `C[C@H](CCC(=O)O)[C@H]1CC[C@H]2[C@@H]3[C@@H](O)C[C@@H]4C[C@H](O)CC[C@]4(C)[C@H]3CC[C@]12C`, the compound was classed as inactive in assay [4], in assay [6], in assay [7] and in assay [8].

Regarding `CCN1CCN(C(=O)N[C@@H](C(=O)N[C@@H]2C(=O)N3[C@@H]2SC(C)(C)[C@@H]3C(=O)O)c2ccccc2)C(=O)C1=O`, the fluorescence slope change in assay [9] is 1.5% (inactive).

Regarding `C[C@]12CC[C@@H]3c4ccc(O)cc4CC[C@H]3[C@@H]1CC[C@@H]2O`, the result in assay [5] was inactive. Further, in assay [6], the outcome was inactive. Also, the fold fluorescence in assay [11] is 5.13 [at 183.6 µM] (inactive). Moreover, in assay [10], the SSMD stood at 2.53, the cell count came out at 7010 and the plate-normalised HSF1 focus index is 1.15 (inactive).

For `OC[C@H]1O[C@@H](Oc2cc(O)cc(/C=C/c3ccc(O)cc3)c2)[C@H](O)[C@@H](O)[C@@H]1O`, the z-score in assay [3] was 0.265 (inactive). Moreover, the outcome in assay [6], in assay [7] and in assay [8] was inactive.

On to `CC(C)[N+]1(C)C2CCC1CC(OC(=O)C(CO)c1ccccc1)C2` (centres undefined), for which the remaining activity in [2] is 98.6% (inactive).

Take `CN=C(N)NCCC[C@H](N)C(=O)O`: the z-score in [3] is -0.991 (inactive).

Consider `CCCC1O[C@@H]2C[C@H]3[C@@H]4CCC5=CC(=O)C=C[C@]5(C)[C@H]4[C@@H](O)C[C@]3(C)[C@]2(C(=O)CO)O1` (some centres undefined), for which the fluorescence slope change in assay [9] is 56.9% (active). Also, the remaining activity in assay [2] was 98.4% (inactive) and 108% (inactive).

One may read the AC50 as the concentration giving half of the maximal activity seen. Regarding `Nc1ccn([C@@H]2O[C@H](CO)[C@@H](O)C2O)c(=O)n1` (some centres undefined), the z-score in [3] was 0.042 (inactive). The AC50 in assay [4] was 0.263 µM (active). Besides, the result in [5], in [6], in [7] and in assay [8] was inactive. Further, the SSMD in assay [10] is -7.27. This compound registered a cell count in assay [10] of 7440. Besides, in assay [10], the plate-normalised HSF1 focus index is 0.739 (inactive).

As for `CC[C@H](C)C(=O)O[C@H]1CCC=C2C=C[C@H](C)[C@H](CC[C@@H]3C[C@@H](O)CC(=O)O3)[C@H]21`, the z-score in [3] was -1.1 (inactive). Moreover, the remaining activity in [2] was 123% (inactive). The half-maximal activity concentration (AC50) is 6.61 µM (active) in assay [4] and 23.5 µM (active) in [7].

Regarding `CC(=O)N=c1sc(S(N)(=O)=O)nn1C`, in [9], the fluorescence slope change was 65.4% (active). In assay [1], the inclusion score was found to be 2.

As for `CNCCC=C1c2ccccc2CCc2ccccc21`, the fluorescence slope change in assay [9] was 145% (active).

Take `COc1ccc(-c2oc3c(CC=C(C)C)c(O[C@@H]4O[C@H](CO)[C@@H](O)[C@H](O)[C@H]4O)cc(O)c3c(=O)c2O[C@@H]2O[C@@H](C)[C@H](O)[C@@H](O)[C@H]2O)cc1`: in assay [3], the z-score is 0.976 (inactive).

`CCCCCCCCCCCC1=C(O)C(=O)C=C(O)C1=O`: the remaining activity in [2] was 99.6% (inactive). Also, the outcome in [8] was inactive.

For the compound `O=C(O)c1cccnc1C(=O)O`, the inclusion score in [1] was determined as 2. The remaining activity in assay [2] is 95.4% (inactive).
